One test concerns CRL-7250. The experiment in a line: Cytotoxic Profiling of Annotated Libraries Using Quantitative High-Throughput Screening (AID 1296008). Also: potency is read from the fitted curve at half-maximal effect. As to max response: % is scaled to controls: 0 for no effect and ±100 for the full control effect. The note with it: Five cell lines viability, CellTiter-Glo ATP luminescence, 48-72 h; max response: active compounds read low. The procedure, abridged:
(§1)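 Cells exposed to compounds for 48 or 72 hr at 37 degrees Celsius. Viability read as ATP-coupled luminescence with CellTiter-Glo after 10 min at room temperature.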
(In general: In ATP-based viability assays light output follows the ATP content of the culture.)

The test system of another test is HEK293. The description is as above. The note with it: Five cell lines viability, CellTiter-Glo ATP luminescence, 48-72 h; max response: active compounds read low. The procedure, abridged:
as §1

Test [1] relates to HaCat. The test is described as above. The note with it: Five cell lines viability, CellTiter-Glo ATP luminescence, 48-72 h; max response: active compounds read low. In outline:
as §1

In the next test the test system is NIH3T3. Described as above. The note with it: Five cell lines viability, CellTiter-Glo ATP luminescence, 48-72 h; max response: active compounds read low. The procedure, abridged: as §1
The subject of test [2] is HACAT. The experiment in a line: qHTS assay to identify novel small-molecules to repurpose for Merkel cell carcinoma treatment (AID 1296009). The note with it: MCC and control cell lines, CellTiter-Glo viability, 72 h; at 44.8 µM (top of the series) unless noted. In outline:
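Cells were treated for 72 hr at 37 degree celsius with compounds in 8- or 11-point dose response. Viability was read by CellTiter-Glo luminescence, normalized to no-cell (cytotoxicity) and DMSO controls.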
For orientation: In qHTS, concentration-response curves come from the screen itself.

The test system of another test is ICS. Briefly: qHTS profiling for inhibitors of Plasmodium falciparum proliferation (AID 504749). Also: potency is read from the fitted curve at half-maximal effect. The note with it: P. falciparum in erythrocytes, SYBR Green DNA, 72 h; series mostly up to 28.7 µM. In outline: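 P. falciparum-infected erythrocytes (0.3% parasitemia, 2.5% hematocrit) incubated with compound 72 h at 37 C, 5% CO2. Parasite DNA detected by SYBR Green after lysis, overnight at room temperature; normalised to 0.29 uM artemisinin and DMSO.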

A further test deals with KB-3-1. The experiment in a line: Cytotoxic Profiling of Annotated Libraries Using Quantitative High-Throughput Screening (AID 1296008). Also: potency is read from the fitted curve at half-maximal effect. As to max response: % is scaled to controls: 0 for no effect and ±100 for the full control effect. The note with it: Five cell lines viability, CellTiter-Glo ATP luminescence, 48-72 h; max response: active compounds read low. The procedure, abridged:
as §1

The structures appear in SMILES notation. Results filed as inconclusive are left out. Values without a mark were called inactive. The source made the active and inactive calls. Calls follow the shape of the dose curve; as a rule, active = well fitted inhibition curve with a large enough effect; inconclusive = small, poorly fitted or top-dose-only effect; inactive = flat fitted curve, though single readings scatter. Where a SMILES comes first, the peptide text is derived from it. [ ]: non-standard residue; d: D form. pGlu = O=C1CC[C@@H](C(=O)O)N1
Also: nearly all actives have a fitted effect of over 60% in size.

Regarding `CN(C)CCN1CCN(c2cccc(Cl)c2)C1=O`, the max response in the test on CRL-7250 was -6.51%. Besides, the compound was classed as inactive in the test with HEK293, in the test with HaCat [1], with NIH3T3 and in the test with HACAT [2].
For `COc1cc(OC)nc(O[C@H](C(=O)O)C(OC)(c2ccccc2)c2ccccc2)n1`, the max response in the test on CRL-7250 was 3.73%. Moreover, the outcome with HEK293, with HaCat [1], in the test on NIH3T3 and in the test on HACAT [2] was inactive.
Regarding `O=C1Cc2cc(Cl)ccc2N1`, the max response in the test on CRL-7250 was -11.6%; with HEK293, -3.82%; with NIH3T3 it was 3.19%. Further, the call with HaCat [1] and in the test on HACAT [2] was inactive.
Consider `CCCC(CCC)(C(=O)OCC)C(=O)OCC`, for which the max response is -5.21% with CRL-7250, 2.87% in the test with HEK293 and 4.44% in the test on NIH3T3. Further, the result in the test with HaCat [1] and in the test with HACAT [2] was inactive.
`Nc1ccc2cc3ccc(N)cc3nc2c1`: the Potency in the test with ICS was 2.82 µM (active).
Turning to `CCCN(CCC)C(=O)C(CCC(=O)OCCCN1CCN(CCOC(=O)Cc2c(C)n(C(=O)c3ccc(Cl)cc3)c3ccc(OC)cc23)CC1)NC(=O)c1ccccc1` (stereo not given), the max response in the test with CRL-7250 is -6.96%; in the test on HaCat [1], -0.687%; with KB-3-1, -0.886%; with NIH3T3, 1.41%.
In the case of `CO/N=C(/C(=O)N[C@@H]1C(=O)N2C(C(=O)O)=C(Cn3nnc(C)n3)CS[C@H]12)c1csc(N)n1`, the max response with CRL-7250 is 4.76%; with HaCat [1], -1.44%; in the test on NIH3T3, 2.67%. Moreover, in the test with KB-3-1, the call was inactive.
Consider `CCCC(=O)O[C@]1(C(=O)CCl)[C@@H](C)C[C@H]2[C@@H]3CCC4=CC(=O)C=C[C@]4(C)[C@@]3(F)C(=O)C[C@@]21C`, for which the max response in the test on CRL-7250 was -8.55%; in the test with HaCat [1], -2.69%; with NIH3T3, -3.48%.
As to `CC(C)NCCCC1(C(N)=O)c2ccccc2-c2ccccc21`, in the test on CRL-7250, the outcome was inactive. Moreover, the max response is 4.87% in the test with HaCat [1] and -1.37% in the test with NIH3T3.
`CC(C)OC(=O)c1cc2c(OCC(O)CNC(C)(C)C)cccc2[nH]1` (stereo not given): the max response with CRL-7250 is -22.1%; with HaCat [1], -9.3%; with KB-3-1 it was -5.12%.
On to `CCNC(=O)[C@@H]1CCCN1C(=O)[C@H](CCCN=C(N)N)NC(=O)[C@H](CC(C)C)NC(=O)CNC(=O)[C@H](Cc1ccc(O)cc1)NC(=O)[C@H](CO)NC(=O)[C@H](Cc1c[nH]c2ccccc12)NC(=O)[C@H](Cc1cnc[nH]1)NC(=O)[C@@H]1CCC(=O)N1` ([pGlu]HWSYGLRP-NHEt), for which the compound was called inactive with CRL-7250. The max response in the test with HEK293 was -8.7%; in the test with NIH3T3 it was -1.57%.
Regarding `NS(=O)(=O)c1cc2c(cc1Cl)CN(C1CCCCC1)C2=O`, the max response in the test with CRL-7250 is -6.27%; in the test on NIH3T3 it was 4.87%. In the test on HEK293, the compound was classed as inactive.
`CCC(CN)=C(c1ccccc1)c1ccccc1`: the result with CRL-7250 and in the test on NIH3T3 was inactive. In addition, the max response in the test with HaCat [1] was 1.4%.
With `CNC(=O)c1cnn(-c2nc(N)c3ncn([C@@H]4O[C@H](CO)[C@@H](O)[C@H]4O)c3n2)c1`, the max response with CRL-7250 was -10.9%; in the test with NIH3T3 it was -3.79%. Moreover, the outcome with HEK293 was inactive.
On to `Cc1nc(C2CCCCC2)c(-c2ccc(S(N)(=O)=O)c(F)c2)o1`, for which the max response in the test with CRL-7250 is -4.52%; with NIH3T3 it was -12.8%. Besides, the compound was classed as inactive in the test on HaCat [1] and with HACAT [2].
In the case of `CC(=O)OC/C=C(C)/C=C/C=C(C)/C=C/C1=C(C)CCCC1(C)C`, the figures for the max response in the test on CRL-7250, in the test on KB-3-1 and with NIH3T3 were 0.956%, -3.66% and 1.83%, respectively. In addition, the outcome in the test with HaCat [1] and in the test with HACAT [2] was inactive.
For `CC(=O)[C@@]1(O)CC[C@H]2[C@@H]3C[C@H](C)C4=CC(=O)CC[C@]4(C)[C@H]3CC[C@@]21C`, the max response is -14.2% in the test on CRL-7250, -16.6% with HaCat [1] and -7.02% in the test with KB-3-1.
Turning to `O=C1Nc2ccccc2C1(c1ccc(O)cc1)c1ccc(O)cc1`, in the test with CRL-7250, the Potency is 23.7 µM (active). For the same compound, the max response in the test with HaCat [1] is -55.1%; with NIH3T3 it was -21.7%.
With `CCN1CCN(c2cc(-c3ccc(F)cc3)c3c(n2)CCCCCC3)CC1`, the values for the max response with CRL-7250, in the test on HaCat [1] and in the test on KB-3-1 were 3.32%, 0.965% and -12.5%, respectively. In the test with NIH3T3, the outcome was inactive.
In the case of `O=C(c1cc(O)c(O)c(O)c1)c1ccc(O)c(O)c1O`, the figures for the max response in the test on CRL-7250 and with HaCat [1] were -19.4% and -2.77%, respectively.
For `CCCC(=O)c1cc(O)c(O)cc1O`, in that order: -22.6% and -3.56%.
Turning to `CCOC(=O)c1ccc(NC(=O)CN2CCCCC2)cc1`, the max response with CRL-7250 was -6.82%; in the test with HaCat [1], 4.59%. Also, the compound was called inactive in the test on KB-3-1 and with NIH3T3.
On to `Cc1ccc(Cl)c(OCC(O)CNC(C)(C)C)c1` (stereo not given), for which the outcome in the test with CRL-7250 was inactive. The max response was 2.84% in the test on HaCat [1] and 1.79% with NIH3T3.
Take `CN(C)[C@@H]1C(=O)C(C(N)=O)=C(O)[C@@]2(O)C(=O)C3=C(O)c4c(O)cccc4C[C@H]3C[C@@H]12`: the max response with CRL-7250 was -0.669%; with HaCat [1] it was -5.74%; with NIH3T3, 1.19%.
`CCC(=O)Oc1ccc2c(c1)CC[C@@H]1[C@@H]2CC[C@@]2(C)[C@H]1C[C@@H](OC(=O)CC)[C@@H]2OC(=O)CC`: the max response with CRL-7250 was -3.71%; in the test on HaCat [1], -1.68%. In the test on NIH3T3, the compound was called inactive.
As for `CCCc1ccc(OCC(=O)N2CCN(C(=O)COc3ccc(CCC)cc3OC)CC2)c(OC)c1`, the max response in the test on CRL-7250 was -1.28%; in the test on HaCat [1] it was 5%; in the test with NIH3T3, 0.399%.
Consider `CCN1C(=O)c2ccccc2C1Nc1ccc(OCCN2CCCCC2)cc1` (stereo not given), for which the max response with CRL-7250 is -2.5%; with HaCat [1], -6.62%; with NIH3T3, -13.7%. Further, the compound was called inactive with KB-3-1.
For the compound `C/C=C(/C(=C/C)c1ccc(OC(C)=O)cc1)c1ccc(OC(C)=O)cc1`, the max response is 0.166% in the test on CRL-7250 and -0.599% in the test with NIH3T3. Besides, the result with HaCat [1] and with HACAT [2] was inactive.
On to `CCCCNc1ccc(C(=O)OCCN(CC)CC)cc1`, for which the max response was -6.06% with CRL-7250, -28.3% in the test with HaCat [1] and -0.138% in the test with KB-3-1.

The values are drawn from PubChem BioAssay (NCATS).
